This is an account of results in PMC7862700, “An all-to-all approach to the identification of sequence-specific readers for epigenetic DNA modifications on cytosine”.

Assay in all cases: DAPPL (digital affinity profiling via proximity ligation, sequencing); 10 mM Tris-HCl pH 7.5, 50 mM NaCl, 1 mM DTT, 4% glycerol, room temperature, 30 min; GST-TFs on glutathione beads, 16-mer random dsDNA library, 0.1% formaldehyde crosslink after washing; high values mean tight binding
The target in experiment [1] is T1, FEV (Homo sapiens, UniProt Q99581 1-238).
T1 sequence: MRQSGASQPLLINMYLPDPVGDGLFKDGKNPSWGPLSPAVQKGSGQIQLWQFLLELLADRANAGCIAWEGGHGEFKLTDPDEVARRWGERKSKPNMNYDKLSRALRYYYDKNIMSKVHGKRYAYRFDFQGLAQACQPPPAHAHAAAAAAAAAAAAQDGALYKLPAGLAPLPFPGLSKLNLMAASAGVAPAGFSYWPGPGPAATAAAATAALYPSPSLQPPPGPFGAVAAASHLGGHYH
Conditions: protein: recombinant; tags: N-terminal GST; dsDNA, one strand shown. A digest of the protocol:
(§1)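 Human transcription factors were made in yeast as GST fusions, captured on glutathione beads and barcoded with DNA. With a tag-only sample included, the pool was incubated with 200 nmole of a random double-stranded 16-mer DNA library in Tris/NaCl/DTT/glycerol buffer at room temperature for 30 min, then crosslinked with 0.1% formaldehyde after washing, ligated by proximity, amplified and sequenced. For binding signal, each hexamer's read frequency for a factor is divided by its frequency for the tag-only sample.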

The target of experiment [2] is ETV5 (Homo sapiens, UniProt P41161 1-510). As to conditions: protein: recombinant; tags: N-terminal GST; dsDNA, one strand shown. A digest of the protocol:
as §1

Experiment [3] deals with HSF1 (Homo sapiens, UniProt Q00613 1-529). As to conditions: protein: recombinant; tags: N-terminal GST; chain copies: 3; dsDNA, one strand shown. A digest of the protocol:
as §1

For experiment [4], the target named is T2, SPIC (Homo sapiens, UniProt Q8N5J4 1-248).
T2 sequence: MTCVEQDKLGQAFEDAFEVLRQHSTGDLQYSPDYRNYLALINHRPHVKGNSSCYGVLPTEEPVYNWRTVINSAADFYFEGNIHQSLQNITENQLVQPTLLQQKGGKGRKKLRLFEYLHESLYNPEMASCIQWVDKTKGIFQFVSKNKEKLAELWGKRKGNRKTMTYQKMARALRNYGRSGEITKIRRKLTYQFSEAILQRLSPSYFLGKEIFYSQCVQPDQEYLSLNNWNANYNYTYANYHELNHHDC
Conditions: protein: recombinant; tags: N-terminal GST; dsDNA, one strand shown. A digest of the protocol: as §1

The target in experiment [5] is ELF4 (Homo sapiens, UniProt Q99607 1-663). As to conditions: protein: recombinant; tags: N-terminal GST; dsDNA, one strand shown. A digest of the protocol:
as §1

Experiment [6] has as its target T3, ELK4 (Homo sapiens, UniProt P28324-2 1-405).
T3 sequence: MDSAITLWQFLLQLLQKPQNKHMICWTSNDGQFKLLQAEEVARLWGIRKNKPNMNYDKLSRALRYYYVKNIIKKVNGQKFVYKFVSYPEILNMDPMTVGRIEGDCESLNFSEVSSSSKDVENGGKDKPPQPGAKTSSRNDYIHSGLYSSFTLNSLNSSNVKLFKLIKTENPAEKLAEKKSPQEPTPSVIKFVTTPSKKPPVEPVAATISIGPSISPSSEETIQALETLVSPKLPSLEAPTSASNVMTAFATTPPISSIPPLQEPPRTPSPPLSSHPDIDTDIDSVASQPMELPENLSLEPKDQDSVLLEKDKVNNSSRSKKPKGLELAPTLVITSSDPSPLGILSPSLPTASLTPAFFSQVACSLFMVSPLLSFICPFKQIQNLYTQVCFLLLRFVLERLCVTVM
Conditions: protein: recombinant; tags: N-terminal GST; dsDNA, one strand shown. A digest of the protocol: as §1

The target of experiment [7] is T4, ETV2 (Homo sapiens, UniProt O00321 1-342).
T4 sequence: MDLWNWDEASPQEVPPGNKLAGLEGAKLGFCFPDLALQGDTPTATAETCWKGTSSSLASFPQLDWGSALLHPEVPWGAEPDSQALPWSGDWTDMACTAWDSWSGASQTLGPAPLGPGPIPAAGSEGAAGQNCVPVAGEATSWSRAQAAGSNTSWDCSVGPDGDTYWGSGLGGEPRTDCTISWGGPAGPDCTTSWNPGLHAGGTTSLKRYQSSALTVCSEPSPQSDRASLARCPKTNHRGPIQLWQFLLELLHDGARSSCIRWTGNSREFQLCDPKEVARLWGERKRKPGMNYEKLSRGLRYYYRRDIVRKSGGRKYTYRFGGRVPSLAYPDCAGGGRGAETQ
Conditions: protein: recombinant; tags: N-terminal GST; dsDNA, one strand shown. A digest of the protocol:
as §1

Experiment [8] deals with T5, ELF3 (Homo sapiens, UniProt P78545 1-371).
T5 sequence: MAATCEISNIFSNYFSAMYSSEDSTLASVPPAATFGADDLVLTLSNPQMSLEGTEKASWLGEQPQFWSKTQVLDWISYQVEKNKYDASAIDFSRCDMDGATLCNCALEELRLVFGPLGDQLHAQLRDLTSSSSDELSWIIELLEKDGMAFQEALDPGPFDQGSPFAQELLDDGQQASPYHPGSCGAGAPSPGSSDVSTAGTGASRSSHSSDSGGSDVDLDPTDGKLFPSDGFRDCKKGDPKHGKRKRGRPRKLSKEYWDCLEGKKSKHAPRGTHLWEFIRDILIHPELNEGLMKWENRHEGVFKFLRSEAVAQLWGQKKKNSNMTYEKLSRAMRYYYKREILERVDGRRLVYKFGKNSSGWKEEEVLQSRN
Conditions: protein: recombinant; tags: N-terminal GST; dsDNA, one strand shown. A digest of the protocol:
as §1

Experiment [9] addresses CRX (Homo sapiens, UniProt O43186 1-299). As to conditions: protein: recombinant; tags: N-terminal GST; dsDNA, one strand shown. A digest of the protocol:
as §1

Experiment [10] concerns the target ETV1 (Homo sapiens, UniProt P50549 1-477). As to conditions: protein: recombinant; tags: N-terminal GST; dsDNA, one strand shown. A digest of the protocol: as §1
In experiment [11] the target is T6, ERF (Homo sapiens, UniProt P50548 1-548).
T6 sequence: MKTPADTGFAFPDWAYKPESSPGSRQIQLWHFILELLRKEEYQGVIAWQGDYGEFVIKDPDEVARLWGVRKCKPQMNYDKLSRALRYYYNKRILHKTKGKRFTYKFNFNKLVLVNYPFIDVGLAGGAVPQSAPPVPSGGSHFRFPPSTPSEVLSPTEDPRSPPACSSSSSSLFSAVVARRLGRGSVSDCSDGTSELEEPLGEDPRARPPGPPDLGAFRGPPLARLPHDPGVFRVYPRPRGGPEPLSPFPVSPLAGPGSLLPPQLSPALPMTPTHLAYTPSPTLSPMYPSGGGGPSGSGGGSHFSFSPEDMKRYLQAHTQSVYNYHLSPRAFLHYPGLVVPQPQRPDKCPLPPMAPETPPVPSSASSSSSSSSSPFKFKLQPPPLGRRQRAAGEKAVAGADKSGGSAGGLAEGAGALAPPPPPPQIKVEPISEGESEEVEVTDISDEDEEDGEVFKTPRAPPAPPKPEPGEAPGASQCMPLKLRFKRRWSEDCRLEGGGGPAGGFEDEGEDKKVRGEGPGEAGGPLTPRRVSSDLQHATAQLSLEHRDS
Conditions: protein: recombinant; tags: N-terminal GST; dsDNA, one strand shown. A digest of the protocol:
as §1

In experiment [12] the target is T7, ETV3L (Homo sapiens, UniProt Q6ZN32 1-361).
T7 sequence: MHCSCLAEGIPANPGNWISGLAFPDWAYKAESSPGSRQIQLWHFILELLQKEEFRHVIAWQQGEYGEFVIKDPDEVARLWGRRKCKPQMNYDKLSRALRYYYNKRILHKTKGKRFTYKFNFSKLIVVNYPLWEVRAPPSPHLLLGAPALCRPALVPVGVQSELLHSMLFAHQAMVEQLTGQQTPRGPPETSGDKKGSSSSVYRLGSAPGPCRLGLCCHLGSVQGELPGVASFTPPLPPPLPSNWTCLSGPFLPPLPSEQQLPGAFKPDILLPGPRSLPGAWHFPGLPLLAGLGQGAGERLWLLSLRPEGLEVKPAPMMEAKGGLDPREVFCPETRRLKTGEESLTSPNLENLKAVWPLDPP
As to conditions: protein: recombinant; tags: N-terminal GST; dsDNA, one strand shown. A digest of the protocol:
as §1

Experiment [13] concerns the target T8, ETS2 (Homo sapiens, UniProt P15036 1-469).
T8 sequence: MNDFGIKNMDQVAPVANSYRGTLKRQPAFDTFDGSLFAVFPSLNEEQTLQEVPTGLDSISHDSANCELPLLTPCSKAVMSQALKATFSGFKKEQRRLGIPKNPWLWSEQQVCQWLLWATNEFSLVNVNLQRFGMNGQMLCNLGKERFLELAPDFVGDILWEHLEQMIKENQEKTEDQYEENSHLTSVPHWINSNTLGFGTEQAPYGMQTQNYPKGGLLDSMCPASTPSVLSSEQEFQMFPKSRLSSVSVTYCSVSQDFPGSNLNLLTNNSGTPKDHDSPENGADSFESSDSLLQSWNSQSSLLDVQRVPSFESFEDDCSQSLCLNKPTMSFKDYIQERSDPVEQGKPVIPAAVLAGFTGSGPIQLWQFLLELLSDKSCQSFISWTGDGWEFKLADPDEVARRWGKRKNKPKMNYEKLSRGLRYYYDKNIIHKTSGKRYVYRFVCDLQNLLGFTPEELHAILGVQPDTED
As to conditions: protein: recombinant; tags: N-terminal GST; dsDNA, one strand shown. A digest of the protocol: as §1

Experiment [14] addresses T9, SPDEF (Homo sapiens, UniProt O95238 1-335).
T9 sequence: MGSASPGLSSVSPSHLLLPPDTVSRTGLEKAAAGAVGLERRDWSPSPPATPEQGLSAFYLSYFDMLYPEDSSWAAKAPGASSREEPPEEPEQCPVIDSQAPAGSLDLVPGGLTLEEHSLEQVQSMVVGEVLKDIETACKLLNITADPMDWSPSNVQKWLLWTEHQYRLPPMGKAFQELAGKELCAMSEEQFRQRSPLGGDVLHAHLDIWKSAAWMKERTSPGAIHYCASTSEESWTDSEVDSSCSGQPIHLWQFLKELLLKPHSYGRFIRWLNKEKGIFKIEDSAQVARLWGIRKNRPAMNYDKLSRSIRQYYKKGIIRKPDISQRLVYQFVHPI
As to conditions: protein: recombinant; tags: N-terminal GST; dsDNA, one strand shown. A digest of the protocol:
as §1

Experiment [15] addresses T10, ETV7 (Homo sapiens, UniProt Q9Y603 1-341).
T10 sequence: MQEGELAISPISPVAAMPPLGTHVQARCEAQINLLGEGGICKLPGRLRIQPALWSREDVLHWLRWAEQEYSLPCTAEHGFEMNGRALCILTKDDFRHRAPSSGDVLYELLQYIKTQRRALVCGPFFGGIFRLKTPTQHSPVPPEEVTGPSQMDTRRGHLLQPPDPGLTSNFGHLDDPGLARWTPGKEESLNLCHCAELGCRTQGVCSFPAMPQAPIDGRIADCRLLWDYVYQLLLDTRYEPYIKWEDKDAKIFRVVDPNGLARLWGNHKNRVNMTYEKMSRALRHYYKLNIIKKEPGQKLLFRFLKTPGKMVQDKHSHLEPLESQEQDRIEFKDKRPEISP
Conditions: protein: recombinant; tags: N-terminal GST; dsDNA, one strand shown. A digest of the protocol:
as §1

For experiment [16], the target named is T11, ELF5 (Homo sapiens, UniProt Q9UKW6-2 1-255).
T11 sequence: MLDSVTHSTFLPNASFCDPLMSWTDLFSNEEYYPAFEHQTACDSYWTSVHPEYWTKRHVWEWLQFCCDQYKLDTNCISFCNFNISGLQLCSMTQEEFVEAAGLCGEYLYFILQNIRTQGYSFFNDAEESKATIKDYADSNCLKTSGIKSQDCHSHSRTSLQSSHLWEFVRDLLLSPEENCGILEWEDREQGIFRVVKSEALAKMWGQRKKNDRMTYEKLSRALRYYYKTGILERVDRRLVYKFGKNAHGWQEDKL
Conditions: protein: recombinant; tags: N-terminal GST; dsDNA, one strand shown. A digest of the protocol: as §1

Experiment [17] addresses T12, ETV3 (Homo sapiens, UniProt P41162-2 1-143).
T12 sequence: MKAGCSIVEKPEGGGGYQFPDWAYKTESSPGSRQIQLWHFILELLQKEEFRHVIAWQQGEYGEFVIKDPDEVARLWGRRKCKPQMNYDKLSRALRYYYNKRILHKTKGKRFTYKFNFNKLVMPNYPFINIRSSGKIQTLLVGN
As to conditions: protein: recombinant; tags: N-terminal GST; dsDNA, one strand shown. A digest of the protocol: as §1

The target of experiment [18] is ETV6 (Homo sapiens, UniProt P41212 1-452). Conditions: protein: recombinant; tags: N-terminal GST; dsDNA, one strand shown. A digest of the protocol:
as §1

Chain of CRX (O43186 whole entry): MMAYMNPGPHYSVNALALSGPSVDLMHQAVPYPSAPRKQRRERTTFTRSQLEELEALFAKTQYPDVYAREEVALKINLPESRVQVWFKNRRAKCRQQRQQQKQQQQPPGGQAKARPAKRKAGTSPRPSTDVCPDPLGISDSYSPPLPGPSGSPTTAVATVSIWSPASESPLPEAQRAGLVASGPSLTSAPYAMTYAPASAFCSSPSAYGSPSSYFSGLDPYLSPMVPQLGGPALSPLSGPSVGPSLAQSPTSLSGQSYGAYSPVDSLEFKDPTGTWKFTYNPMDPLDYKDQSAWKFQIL
Chain of HSF1 (Q00613 whole entry): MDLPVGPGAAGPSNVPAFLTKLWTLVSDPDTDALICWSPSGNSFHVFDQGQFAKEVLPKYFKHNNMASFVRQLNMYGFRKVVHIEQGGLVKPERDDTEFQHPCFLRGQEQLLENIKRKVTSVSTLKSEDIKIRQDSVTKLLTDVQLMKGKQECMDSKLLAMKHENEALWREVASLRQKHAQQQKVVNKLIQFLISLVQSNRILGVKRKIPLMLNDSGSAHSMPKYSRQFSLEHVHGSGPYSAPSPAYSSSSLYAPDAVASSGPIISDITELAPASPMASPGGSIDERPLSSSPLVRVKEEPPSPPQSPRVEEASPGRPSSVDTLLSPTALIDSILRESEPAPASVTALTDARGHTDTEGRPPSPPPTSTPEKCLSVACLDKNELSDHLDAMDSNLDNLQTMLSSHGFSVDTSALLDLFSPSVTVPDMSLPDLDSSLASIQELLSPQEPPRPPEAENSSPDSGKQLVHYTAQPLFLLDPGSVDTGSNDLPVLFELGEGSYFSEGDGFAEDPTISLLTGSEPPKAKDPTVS
Chain of ELF4 (Q99607 whole entry): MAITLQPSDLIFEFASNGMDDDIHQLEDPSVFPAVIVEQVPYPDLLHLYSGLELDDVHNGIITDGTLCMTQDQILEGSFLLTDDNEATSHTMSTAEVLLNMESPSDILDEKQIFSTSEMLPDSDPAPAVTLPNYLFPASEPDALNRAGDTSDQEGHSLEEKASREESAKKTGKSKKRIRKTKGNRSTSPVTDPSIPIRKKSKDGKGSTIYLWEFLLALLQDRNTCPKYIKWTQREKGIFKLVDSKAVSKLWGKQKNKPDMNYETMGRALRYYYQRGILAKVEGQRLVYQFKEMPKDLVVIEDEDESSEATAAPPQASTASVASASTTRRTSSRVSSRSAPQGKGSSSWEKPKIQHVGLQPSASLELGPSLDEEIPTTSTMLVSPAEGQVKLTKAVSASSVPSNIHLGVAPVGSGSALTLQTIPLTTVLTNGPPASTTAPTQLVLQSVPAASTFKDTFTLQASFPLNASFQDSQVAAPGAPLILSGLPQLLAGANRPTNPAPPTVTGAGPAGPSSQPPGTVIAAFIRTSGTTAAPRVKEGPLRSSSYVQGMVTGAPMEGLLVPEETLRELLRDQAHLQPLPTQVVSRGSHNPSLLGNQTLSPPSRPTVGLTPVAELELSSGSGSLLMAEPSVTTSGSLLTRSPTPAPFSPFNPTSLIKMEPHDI
Chain of ETV5 (P41161 whole entry): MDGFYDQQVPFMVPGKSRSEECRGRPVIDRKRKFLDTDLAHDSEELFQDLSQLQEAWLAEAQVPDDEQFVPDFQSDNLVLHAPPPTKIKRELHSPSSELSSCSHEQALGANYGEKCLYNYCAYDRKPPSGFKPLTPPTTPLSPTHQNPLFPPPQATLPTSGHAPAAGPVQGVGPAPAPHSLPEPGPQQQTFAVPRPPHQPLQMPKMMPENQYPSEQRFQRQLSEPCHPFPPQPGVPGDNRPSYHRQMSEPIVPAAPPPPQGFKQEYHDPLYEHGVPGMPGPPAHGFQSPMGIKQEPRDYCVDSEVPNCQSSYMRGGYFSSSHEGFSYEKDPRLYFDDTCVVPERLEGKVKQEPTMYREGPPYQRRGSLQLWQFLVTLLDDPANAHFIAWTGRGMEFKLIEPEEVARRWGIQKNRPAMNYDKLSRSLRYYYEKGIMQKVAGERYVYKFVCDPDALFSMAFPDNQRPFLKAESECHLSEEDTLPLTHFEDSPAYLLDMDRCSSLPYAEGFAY
Chain of ETV1 (P50549 whole entry): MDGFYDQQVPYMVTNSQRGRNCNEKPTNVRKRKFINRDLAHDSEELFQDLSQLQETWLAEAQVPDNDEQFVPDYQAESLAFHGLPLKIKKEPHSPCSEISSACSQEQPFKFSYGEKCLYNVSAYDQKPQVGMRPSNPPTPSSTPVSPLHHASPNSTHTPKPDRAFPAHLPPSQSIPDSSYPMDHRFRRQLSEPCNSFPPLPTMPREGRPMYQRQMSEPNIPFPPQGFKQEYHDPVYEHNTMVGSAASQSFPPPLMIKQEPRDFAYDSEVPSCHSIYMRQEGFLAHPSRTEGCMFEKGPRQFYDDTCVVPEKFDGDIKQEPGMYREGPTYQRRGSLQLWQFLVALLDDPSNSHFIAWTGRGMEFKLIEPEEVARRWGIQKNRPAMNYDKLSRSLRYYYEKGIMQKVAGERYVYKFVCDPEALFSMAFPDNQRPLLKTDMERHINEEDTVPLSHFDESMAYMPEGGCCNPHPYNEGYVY
Chain of ETV6 (P41212 whole entry): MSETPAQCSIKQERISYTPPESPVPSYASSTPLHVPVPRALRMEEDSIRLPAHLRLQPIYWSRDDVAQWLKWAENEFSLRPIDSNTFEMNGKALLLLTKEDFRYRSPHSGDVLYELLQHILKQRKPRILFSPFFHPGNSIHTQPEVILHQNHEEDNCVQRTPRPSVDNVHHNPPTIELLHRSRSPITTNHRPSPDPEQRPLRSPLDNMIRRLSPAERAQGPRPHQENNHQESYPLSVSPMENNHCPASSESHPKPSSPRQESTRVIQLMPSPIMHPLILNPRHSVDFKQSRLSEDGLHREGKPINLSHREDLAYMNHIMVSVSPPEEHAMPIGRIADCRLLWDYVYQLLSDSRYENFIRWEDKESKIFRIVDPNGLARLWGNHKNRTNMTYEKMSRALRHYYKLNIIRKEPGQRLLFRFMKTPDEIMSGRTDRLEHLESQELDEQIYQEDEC

For AATCAC, the binding signal in experiment [1] was 1.09 fold enrichment (6-mer frequency, TF over GST control); in experiment [2], 1.14 fold enrichment (6-mer frequency, TF over GST control); in experiment [3], 1.08 fold enrichment (6-mer frequency, TF over GST control); in experiment [4], 1.08 fold enrichment (6-mer frequency, TF over GST control); in experiment [5] it was 1.09 fold enrichment (6-mer frequency, TF over GST control); in experiment [6], 1.11 fold enrichment (6-mer frequency, TF over GST control). Also, the binding signal in experiment [7] is 1.18 fold enrichment (6-mer frequency, TF over GST control); in [8], 1.12 fold enrichment (6-mer frequency, TF over GST control); in experiment [9], 1.3 fold enrichment (6-mer frequency, TF over GST control); in experiment [10], 1.08 fold enrichment (6-mer frequency, TF over GST control); in [11], 1.05 fold enrichment (6-mer frequency, TF over GST control); in [12] it was 1.12 fold enrichment (6-mer frequency, TF over GST control). The binding signal in experiment [13] was 1.06 fold enrichment (6-mer frequency, TF over GST control); in experiment [14] it was 1.05 fold enrichment (6-mer frequency, TF over GST control); in [15], 1.02 fold enrichment (6-mer frequency, TF over GST control); in experiment [16], 1.09 fold enrichment (6-mer frequency, TF over GST control); in experiment [17] it was 1.07 fold enrichment (6-mer frequency, TF over GST control); in experiment [18], 1.09 fold enrichment (6-mer frequency, TF over GST control).
